# PubChem BioAssay (EPA / NIEHS)
# Activity calls are given as the source filed them. The calls were made as follows: active = hit-call score of the fitted dose curve at least 0.9, where 1 is the maximum; inactive = score below 0.9.
# Assay: CCTE_Shafer_MEA_acute_spike_number: CCTE's Neural Acute Assay for Total Number of Spikes, Shafer Lab (AID 2284008);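 as to AC50: curve fitted for decrease in spike count so AC50 reflects inhibitors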
# Procedure, shortened: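 Total spike count from 40 min recordings before and during compound exposure (0.03-40 uM), given as per-well percent change. Cortical cultures from rat, DIV 13 or 15, 37 C; adaptive detection threshold 8x rms noise.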
SMILES,outcome,AC50
CCOc1nc(F)cc2nc(S(=O)(=O)Nc3c(Cl)cccc3Cl)nn12,inactive,
N#CN=C1SCCN1Cc1ccc(Cl)nc1,inactive,
Clc1nc(Cl)nc(Nc2ccccc2Cl)n1,inactive,
CC1(C)C(C(=O)OC(C#N)c2cccc(Oc3ccccc3)c2)C1(C)C (stereo not given),inactive,
O=C(Nc1ccccc1-c1ccc(Cl)cc1)c1cccnc1Cl,inactive,
CNC(=O)Oc1cccc2ccccc12,inactive,
COP(=S)(OC)SCn1nnc2ccccc2c1=O,inactive,
OC(c1ccc(Cl)cc1)(c1ccc(Cl)cc1)C(Cl)(Cl)Cl,,1.83 µM (active)
C=C(C)CN(CC)c1c([N+](=O)[O-])cc(C(F)(F)F)cc1[N+](=O)[O-],,31.9 µM (active)
CN/C(=N\[N+](=O)[O-])NCc1cnc(Cl)s1,inactive,
